Assay results from PubChem BioAssay AID1159580 (chemical genetic matrix, 2015).
Several values for one entry are separate records, joined by “and”; a condition that tells them apart may be missing. Identical values can stand only once. Screen size: about 5,500 compounds; about 2,000 (36%) were called active. About 18% were inconclusive and are not listed. Rule as the data show it: active = normalized growth mostly below about 0.91 (no sharp cut-off); inconclusive = no clear call, values can overlap the other calls; inactive = mostly above about 0.92. Some of the results follow.

Test: chemical genetic growth profiling, strain panel (AID 1159580);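 also: tested at 20 µM; growth read once vehicle control cultures reached saturation at 30 °C; 1 = growth at the plate median or of vehicle wells; lower values mean less growth of the strain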
Settings: growth OD

Measured: normalized growth

CN(C)C(=O)Oc1ccc[n+](C)c1
inactive: S. cerevisiae deletion strains, locus YJR075W, strain HOC1, hits give low values 1 | S. cerevisiae deletion strains, locus YKL009W, strain mrt4, hits give low values 1.01 | S. cerevisiae deletion strains, locus YKL068W, hits give low values 1.02 | S. cerevisiae deletion strains, locus YKL085W, strain MDH1 (second series), hits give low values 1.01 | S. cerevisiae deletion strains, locus YKL085W, strain MDH1, hits give low values 1.01 | S. cerevisiae deletion strains, locus YKL160W, strain elf1, hits give low values 1 | S. cerevisiae deletion strains, locus YKL190W, strain CNB1, hits give low values 1.02 | S. cerevisiae deletion strains, locus YKR001C, strain vps1, hits give low values 1.01 | S. cerevisiae deletion strains, locus YKR026C, strain gcn3, hits give low values 1.01 | S. cerevisiae deletion strains, locus YKR091W, strain srl3, hits give low values 0.997 | S. cerevisiae deletion strains, locus YLL001W, strain dnm1, hits give low values 0.996 | S. cerevisiae deletion strains, locus YLL026W, hits give low values 0.999 | S. cerevisiae deletion strains, locus YLL041C, strain sdh2, hits give low values 1 | S. cerevisiae deletion strains, locus YLR027C, strain aat2, hits give low values 0.999 | S. cerevisiae deletion strains, locus YLR039C, strain RIC1, hits give low values 1.05 | S. cerevisiae deletion strains, locus YLR058C, strain SHM2, hits give low values 1.03 | S. cerevisiae deletion strains, locus YLR102C, strain apc9, hits give low values 1.01 | S. cerevisiae deletion strains, locus YLR113W, strain HOG1, hits give low values 1.05 | S. cerevisiae deletion strains, locus YLR221C, strain rsa3, hits give low values 0.997 | S. cerevisiae deletion strains, locus YLR258W, strain gsy2, hits give low values 1 | S. cerevisiae deletion strains, locus YLR262C, strain YPT6 (second series), hits give low values 1.01 | S. cerevisiae deletion strains, locus YLR262C, strain YPT6, hits give low values 1.06 | S. cerevisiae deletion strains, locus YLR268W, strain sec22, hits give low values 1.01 | S. cerevisiae deletion strains, locus YLR320W, strain mms22, hits give low values 1.01 | S. cerevisiae deletion strains, locus YLR330W, strain CHS5, hits give low values 1.01 | S. cerevisiae deletion strains, locus YLR342W, strain FKS1 (second series), hits give low values 1.06 | S. cerevisiae deletion strains, locus YLR342W, strain FKS1, hits give low values 1.01 | S. cerevisiae deletion strains, locus YLR357W, strain rsc2, hits give low values 1 | S. cerevisiae deletion strains, locus YLR370C, strain arc18, hits give low values 1.01 | S. cerevisiae deletion strains, locus YLR371W, strain rom2, hits give low values 1.01 | S. cerevisiae deletion strains, locus YLR384C, strain iki3, hits give low values 1.01 | S. cerevisiae deletion strains, locus YLR418C, strain cdc73, hits give low values 1.03 | S. cerevisiae deletion strains, locus YML016C, strain PPZ1, hits give low values 1.01 | S. cerevisiae deletion strains, locus YML032C, strain rad52, hits give low values 1.01 | S. cerevisiae deletion strains, locus YML120C, strain ndi1, hits give low values 1 | S. cerevisiae deletion strains, locus YML124C, strain tub3, hits give low values 1.04 | S. cerevisiae deletion strains, locus YMR058W, strain fet3, hits give low values 0.994 | S. cerevisiae deletion strains, locus YMR078C, strain ctf18, hits give low values 1.01 | S. cerevisiae deletion strains, locus YMR125W, strain sto1, hits give low values 1 | S. cerevisiae deletion strains, locus YMR129W, hits give low values 1 | S. cerevisiae deletion strains, locus YMR205C, strain PFK2, hits give low values 1.02 | S. cerevisiae deletion strains, locus YMR223W, strain ubp8, hits give low values 1.05 | S. cerevisiae deletion strains, locus YMR231W, strain pep5, hits give low values 1 | S. cerevisiae deletion strains, locus YMR263W, strain SAP30, hits give low values 1.01 | S. cerevisiae deletion strains, locus YMR307W, strain GAS1, hits give low values 1.04 | S. cerevisiae deletion strains, locus YNL067W, strain RPL9B, hits give low values 1.01 | S. cerevisiae deletion strains, locus YNL071W, strain lat1, hits give low values 1 | S. cerevisiae deletion strains, locus YNL153C, strain GIM3, hits give low values 0.986 | S. cerevisiae deletion strains, locus YNL175C, strain NOP13, hits give low values 0.972 | S. cerevisiae deletion strains, locus YNL183C, strain NPR1, hits give low values 0.981 | S. cerevisiae deletion strains, locus YNL197C, strain WHI3, hits give low values 0.961 | S. cerevisiae deletion strains, locus YNL209W, strain ssb2, hits give low values 1 | S. cerevisiae deletion strains, locus YNL224C, strain SQS1, hits give low values 0.982 | S. cerevisiae deletion strains, locus YNL233W, strain BNI4, hits give low values 1 | S. cerevisiae deletion strains, locus YNL248C, strain rpa49, hits give low values 0.996 | S. cerevisiae deletion strains, locus YNL250W, strain rad50, hits give low values 1.02 | S. cerevisiae deletion strains, locus YNL271C, strain bni1, hits give low values 1.02 | S. cerevisiae deletion strains, locus YNL298W, strain CLA4, hits give low values 1.02 | S. cerevisiae deletion strains, locus YNL307C, strain MCK1, hits give low values 1.02 | S. cerevisiae deletion strains, locus YNL322C, strain KRE1 (second series), hits give low values 1 | S. cerevisiae deletion strains, locus YNR049C, strain mso1, hits give low values 1 | S. cerevisiae deletion strains, locus YNR052C, strain pop2, hits give low values 1.02 | S. cerevisiae deletion strains, locus YOL006C, strain TOP1, hits give low values 0.966 | S. cerevisiae deletion strains, locus YOL012C, strain htz1 0.894 | S. cerevisiae deletion strains, locus YOL147C, strain pex11, hits give low values 1.02 | S. cerevisiae deletion strains, locus YOR001W, strain rrp6, hits give low values 0.985 | S. cerevisiae deletion strains, locus YOR061W, strain CKA2, hits give low values 1.02 | S. cerevisiae deletion strains, locus YOR069W, strain VPS5, hits give low values 1.02 | S. cerevisiae deletion strains, locus YOR070C, strain gyp1, hits give low values 1 | S. cerevisiae deletion strains, locus YOR080W, strain dia2, hits give low values 1.03 | S. cerevisiae deletion strains, locus YOR083W, strain WHI5 (second series), hits give low values 0.968 | S. cerevisiae deletion strains, locus YOR083W, strain WHI5, hits give low values 0.999 | S. cerevisiae deletion strains, locus YOR106W, strain vam3, hits give low values 1 | S. cerevisiae deletion strains, locus YOR136W, strain idh2, hits give low values 1.02 | S. cerevisiae deletion strains, locus YOR144C, strain elg1, hits give low values 1.01 | S. cerevisiae deletion strains, locus YOR184W, strain ser1, hits give low values 1.01 | S. cerevisiae deletion strains, locus YOR231W, strain MKK1, hits give low values 1.03 | S. cerevisiae deletion strains, locus YOR265W, strain rbl2, hits give low values 1.01 | S. cerevisiae deletion strains, locus YOR270C, strain vph1, hits give low values 0.993 | S. cerevisiae deletion strains, locus YOR290C, strain snf2, hits give low values 1 | S. cerevisiae deletion strains, locus YOR316C, strain cot1, hits give low values 1.02 | S. cerevisiae deletion strains, locus YPL051W, strain arl3, hits give low values 1 | S. cerevisiae deletion strains, locus YPL055C, strain LGE1, hits give low values 1 and 1.04 | S. cerevisiae deletion strains, locus YPL078C, strain atp4, hits give low values 0.999 | S. cerevisiae deletion strains, locus YPL106C, strain sse1, hits give low values 1.01 | S. cerevisiae deletion strains, locus YPL240C, strain hsp82, hits give low values 1 | S. cerevisiae deletion strains, locus YPL241C, strain CIN2, hits give low values 0.991 | S. cerevisiae deletion strains, locus YPL256C, strain CLN2, hits give low values 1 | S. cerevisiae deletion strains, locus YPR119W, strain clb2, hits give low values 1.01 | S. cerevisiae deletion strains, locus YPR141C, strain kar3, hits give low values 1.02 | S. cerevisiae deletion strains, locus YPR163C, strain tif3, hits give low values 1.02 | S. cerevisiae deletion strains, locus YPR167C, strain met16, hits give low values 1.01 | S. cerevisiae deletion strains, strain wtn01, hits give low values 1.01 | S. cerevisiae strains, strain wild type, hits give low values 1.02
